# Measurements from PubChem BioAssay AID492998 (Southern Research Specialized Biocontainment Screening …, 2010).
# About 550 (24%) of roughly 2,300 compounds were called active. No rule for the calls is given here. Not all results are given here. Potency and affinity values are given separately.
# Experiment: Vero E6 cell cytotoxicity, dose response, cytotoxicity control for non-replicating M. tuberculosis project, secondary assay (AID 492998);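 also: 100% = vehicle-treated cells and 0% = background wells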
# Conditions: series mostly up to 20 µM; viability: at the top concentration
row,Structure (SMILES),viability
1,Nc1ccc(C(=O)N/N=C\C=C\c2ccc([N+](=O)[O-])cc2)cc1,93.4% (inactive)
2,CCCOC(=O)c1cc(-c2ccc(C=O)o2)ccc1Cl,96.6% (inactive)
3,CCCCCCCCCCn1cc(C(C)=O)c(=O)[nH]c1=O,102% (inactive)
4,CCC(CC)COC(=O)C(C#N)c1nc2ccccc2nc1N1CCN(CC)CC1 (stereo not drawn),79.7% (inactive)
5,CC(CCc1ccccc1)NC(=O)COC(=O)c1cccs1 (stereo not drawn),99.3% (inactive)
6,COc1ccc(N2C(=O)NC(=O)/C(=C/c3ccc([N+](=O)[O-])s3)C2=O)cc1,84.4% (inactive)
7,O=C(NCCC1=CCCCC1)c1ccc(Br)o1,87.7% (inactive)
8,Cc1n[nH]c(=S)n1/N=C/c1ccc(OCc2ccc(Cl)cc2Cl)cc1,95% (inactive)
9,Cc1cc(-c2c(C)[nH]n(-c3ccccc3)c2=O)n[nH]1,79.9% (inactive)
10,O=C1CC(N2CCC(C(=O)N3CCCCC3)CC2)C(=O)N1 (stereo not drawn),106% (inactive)
11,CCOC(=O)C1=C(c2ccccc2)NC(N)=NC1c1ccc(OCc2ccc(Cl)cc2)c(OC)c1 (stereo not drawn),83.5% (inactive)
12,CCC(=O)c1ccc(OCc2ccc(C(=O)OC)cc2)cc1,93.7% (inactive)
13,CCOC(=O)C(=O)NC12CC3CC(CC(C3)C1)C2,102% (inactive)
14,COC(=O)c1cc(-c2ccc(OC)cc2)on1,96.7% (inactive)
15,O=C1OC(/C=C/c2ccccc2)=NC/1=C\c1cccnc1,101% (inactive)
16,CCC1CCC(c2nnc(-c3ccc([N+](=O)[O-])cc3)o2)CC1 (stereo not drawn),106% (inactive)
17,O=c1c2c([N+](=O)[O-])cc([N+](=O)[O-])cc2nc2ccccn12,90% (inactive)
18,O=C(OCc1cccc([N+](=O)[O-])c1)c1ccc2ccccc2n1,94.8% (inactive)
19,CCCNC(=O)COC(=O)c1cc2c(=O)n3ccccc3nc2s1,103% (inactive)
20,CN1/C(=C\C=N\NC(=O)c2cccnc2)C(C)(C)c2ccccc21,97.1% (inactive)
21,O=C(OCC(=O)N1CCc2ccccc2C1)c1cccc([N+](=O)[O-])c1,99.2% (inactive)
22,COc1cc(/C=N/NC(=O)c2ccncc2)ccc1OC(=O)c1cccc(F)c1,97.5% (inactive)
23,Clc1cccc(CNCCNCc2cccc(Cl)c2)c1,84.5% (inactive)
24,Clc1ccc(Cl)c(OCCCCNCc2ccccc2)c1,86.6% (inactive)

row,Structure (SMILES),viability
1,COc1ccc(NC(=O)COc2ccccc2)cc1Cl,89.8% (inactive)
2,CCOC(=O)Nc1cccc(OCC(=O)Nc2ccccc2OC)c1,92.2% (inactive)
3,Cc1ccc(NC(=O)CCSc2nnc(Cc3ccccc3)o2)cc1,97.4% (inactive)
4,O=S(=O)(c1ccc(OCC2CO2)cc1)c1ccc(OCC2CO2)cc1 (stereo not drawn),88.2% (inactive)
5,COc1ccc(CCOC(=O)c2ccc(N)c([N+](=O)[O-])c2)cc1,89.5% (inactive)
6,CCCCN1C(=O)C2(NNc3ccccc3O2)c2ccccc21 (stereo not drawn),93.7% (inactive)
7,Cc1ccc(NC(=O)COC(=O)CCc2c[nH]c3ccccc23)cc1[N+](=O)[O-],106% (inactive)
8,Cc1cc(NC(=O)c2cc([N+](=O)[O-])cc([N+](=O)[O-])c2)no1,99.3% (inactive)
9,CC(NC(=O)COc1ccc(-c2ccccc2)cc1)C1CCCO1 (stereo not drawn),102% (inactive)
10,COc1ccc(C(=O)NNC2=C(C(=O)C(F)(F)F)CCC2)cc1,79.2% (inactive)
11,CCCCNC(=O)COC(=O)c1cc(F)c(F)cc1Cl,105% (inactive)
12,Clc1ccc(OCCCNCc2ccccc2)c2ccccc12,75.4% (inactive)
13,COc1cc(CNC2CCCC2)cc(Cl)c1OCc1ccc(F)cc1,72.3% (inactive)
14,O=C(Cc1c(F)cccc1Cl)Nc1ncc([N+](=O)[O-])s1,89.8% (inactive)
15,Cc1nc(C)c(/C(O)=C/c2nc3ccccc3oc2=O)s1,85.2% (inactive)
16,Cc1cccc2c(CC(=O)O)noc12,94.5% (inactive)
17,CC(C)(C)c1cc(CN2CCC(O)CC2)cc(C(C)(C)C)c1O,114% (inactive)
18,Cc1ccc(-n2sc3ccccc3c2=O)cc1,88.5% (inactive)
19,Cc1ccnc(-n2sc3ccccc3c2=O)n1,82.7% (inactive)
20,Cn1c(=O)c(Oc2ccc(F)cc2)c(O)c2ccccc21,95% (inactive)
21,CSC1=N/C(=C\c2ccc3c(c2)OCO3)C(=O)S1,105% (inactive)
22,O=C(COC(=O)c1ccc(Br)o1)NCCCc1ccccc1,98.4% (inactive)
23,O=C(Nc1nnc(C2=COCCO2)o1)c1ccc(Cc2ccccc2)cc1,98.7% (inactive)
24,Cc1ccsc1C(=O)OCC(=O)Nc1nnc(-c2ccccc2)o1,110% (inactive)

row,Structure (SMILES),viability
1,Cc1ccc(NC(=O)CCSc2nnc(-c3ccco3)o2)cc1,103% (inactive)
2,O=C(NC1CCCC1)c1cc(-c2cccs2)on1,101% (inactive)
3,Cc1ccccc1C(=O)Nc1nnc(-c2ccco2)o1,75.4% (inactive)
4,O=C(Nc1ccc(Cl)cc1)C1CCCC1,98.3% (inactive)
5,O=C(O)c1ccc(-n2nc(C(F)(F)F)c3c2CCCC3)cc1,98.3% (inactive)
6,Brc1c(-c2ccc3c(c2)OCO3)nc2ncccn12,97.5% (inactive)
7,COc1ccc(CC(=O)OCC(=O)Nc2ccc(Br)cc2)cc1,96.7% (inactive)
8,CN1CCN(/N=C/c2ccc(-c3ccc([N+](=O)[O-])cc3Cl)o2)CC1,90.6% (inactive)
9,O=C(Nc1ccc2c(c1)CCC2)c1ccc(Br)o1,93.6% (inactive)
10,COC(=O)COc1cccc(NC(=O)c2cccc(C)c2)c1,99.5% (inactive)
11,CCCCN(C)C(=O)c1cc2cc3ccc(OC)cc3nc2s1,86.7% (inactive)
12,O=C(Nc1cccc([N+](=O)[O-])c1)C1COc2ccccc2O1 (stereo not drawn),93.8% (inactive)
13,O=C(N/N=C/c1ccc(OC(=O)c2ccco2)cc1)c1ccccn1,101% (inactive)
14,Cc1ccc(OC(=O)CCS(=O)(=O)c2ccc(C)cc2)cc1,101% (inactive)
15,CC1=NN(C(=O)c2ccc(Br)cc2)C(O)(c2ccccc2)C1 (stereo not drawn),81.5% (inactive)
16,CC1(c2nnc(-c3ccc(F)cc3)o2)CC(c2cccc(Cl)c2)=NO1 (stereo not drawn),97.2% (inactive)
17,COc1cccc(COC(=O)CCNC(=O)c2ccc(Br)cc2)c1OC,98.2% (inactive)
18,CCOc1cc(-c2sc(Nc3cc(C)ccc3OC)n[n+]2-c2ccccc2)ccc1OC,99.9% (inactive)
19,CN1CCN(c2cc3c(cc2F)c(=O)c(C(=O)O)cn3CCF)CC1,99.5% (inactive)
20,Cc1ccccc1C(=O)NN1CC(C(=O)OCc2ccc(Cl)c(Cl)c2)CC1=O (stereo not drawn),104% (inactive)
21,CCc1ccc(OCCCC(=O)NCc2ccco2)cc1,110% (inactive)
22,COc1ccc(OCCOC(=O)c2cccs2)cc1,99.2% (inactive)
23,COc1ccc(NC(=O)C(=O)NNC(=O)C(C)Oc2ccc(Cl)cc2Cl)cc1 (stereo not drawn),92.2% (inactive)
24,CCCOC(=O)c1ccc(OC(=O)c2ccco2)cc1,94.4% (inactive)

row,Structure (SMILES),viability
1,C/C(=N\NC(=O)c1ccco1)c1cc(Cl)sc1Cl,92.5% (inactive)
2,O=C(COc1ccc([N+](=O)[O-])cc1)NNC(=O)c1cccs1,112% (inactive)
3,COc1ccc(OCCC(=O)OCC(=O)Nc2ccc(Br)cc2)cc1,104% (inactive)
4,CC(C(=O)OCC(=O)c1ccccc1)N1C(=O)C2C3CCC(C3)C2C1=O (stereo not drawn),98.4% (inactive)
5,COc1cccc(C(=O)OCC(=O)c2ccc(Br)s2)c1OC,108% (inactive)
6,COc1ccccc1C1=Nn2c(nnc2C2CCCCC2)SC1,97.1% (inactive)
7,c1nc2n(n1)C1=C(CCCC1)C1(CCCCC1)N2,104% (inactive)
8,O=C(Nc1ccc(Cl)cc1Cl)c1cccc(N2C(=O)C=CC2=O)c1,105% (inactive)
9,O=c1c2cc(Cl)ccc2oc2nc3n(c(=O)c12)CCCS3,94.8% (inactive)
10,CCCc1nnc(NC(=O)c2cc3ccccc3oc2=O)s1,102% (inactive)
11,COCc1[nH]nc2c1C(c1sccc1C)C(C#N)=C(N)O2 (stereo not drawn),90.7% (inactive)
12,CCc1ccc(OCC(=O)c2c(O)c3ccccc3oc2=O)cc1,110% (inactive)
13,O=C(CCC1CCCCC1)NCc1cccs1,107% (inactive)
14,C/C(O)=C\c1nc2ccccc2oc1=O,83.7% (inactive)
15,COc1ccc(/C=C/c2nc3ccccc3c(=O)o2)cc1,93.3% (inactive)
16,Oc1cc(NCc2cccnc2)ccc1-c1nc2ccccc2o1,70.9% (inactive)
17,COc1cc(/C=N/Nc2cccc3cccnc23)cc(OC)c1O,88.8% (inactive)
18,CC(=O)c1ccc(-c2nnc(CCC(=O)N(C)Cc3cccc4cnccc34)o2)s1,103% (inactive)
19,c1coc(CNc2nc(N3CCCCC3)nc3ccccc23)c1,82.4% (inactive)
20,O=[N+]([O-])c1ccc(CSc2nnc(-c3cccnc3)o2)cc1,96.4% (inactive)
21,CC1CCN(C(=O)COC(=O)CCc2c[nH]c3ccccc23)CC1,87.8% (inactive)
22,Cc1ccc(N=N/C(=C\O)C(=O)c2ccncc2)cc1,101% (inactive)
23,CCOC(=O)Nc1cccc(OCC(=O)Nc2ccc(OC)cc2OC)c1,92.2% (inactive)
24,O=C(Nc1ncc([N+](=O)[O-])s1)c1ccc2c(c1)OCO2,72.5% (inactive)

row,Structure (SMILES),viability
1,Cc1ccc(NC(=O)COC(=O)C2=COCCO2)c([N+](=O)[O-])c1,97.8% (inactive)
2,O=C(Nc1nccs1)c1ccc2ccccc2c1,90.7% (inactive)
3,O=C(COC(=O)c1cc(Br)ccc1O)Nc1ccc2c(c1)OCO2,105% (inactive)
4,COc1ccc2nc(/N=C(\N)NC(=O)C(C)(C)C)nc(C)c2c1,84.7% (inactive)
5,COc1ccc(Nc2ccccc2N)cc1,70.4% (inactive)
6,Cc1cccc(NC(=O)c2cc3ccccc3oc2=O)c1,75.2% (inactive)
7,CCc1ccc(N2C(=O)NC(=O)/C(=C\C=C\c3ccco3)C2=O)cc1,95% (inactive)
8,O=C(COc1ccc2ccccc2c1)NNC(=O)c1cccs1,106% (inactive)
9,CCc1c(C)c2ccc(OCC(=O)OC)cc2oc1=O,99.3% (inactive)
10,O=C(O/N=C/c1ccc2c(c1)OCO2)c1ccc([N+](=O)[O-])cc1,95% (inactive)
11,CCC(=O)Nc1ccc(C(=O)NNC(=O)c2cc([N+](=O)[O-])cc([N+](=O)[O-])c2)cc1,91.2% (inactive)
12,c1ccc(OCc2nnc3sc(-c4cccs4)nn23)cc1,91% (inactive)
13,CCOC(=O)c1cc([N+](=O)[O-])c([N+](=O)[O-])cc1NC(C)=O,88% (inactive)
14,O=C(c1ccc([N+](=O)[O-])o1)N1CCN(c2nc3ccc(F)cc3s2)CC1,99.2% (inactive)
15,COc1cc2c(cc1OC)CN(C(=O)c1ccc([N+](=O)[O-])o1)CC2,72% (inactive)
16,CC1(CCc2ccc3c(c2)OCO3)NC(=O)c2ccccc2N1 (stereo not drawn),99.9% (inactive)
17,COc1ccccc1-c1nnc(-c2ccc(C)cc2)o1,92.6% (inactive)
18,COc1ccccc1-c1cc(SC)c(C#N)c(=O)o1,84.8% (inactive)
19,CCc1ccc(NC(=O)CCc2ccc(C)o2)cc1,101% (inactive)
20,O=S(=O)(NCc1cccnc1)c1ccc(Cl)c(Cl)c1Cl,92.2% (inactive)
21,Cc1ccccc1OCCNc1cc(N2CC(C)NC(C)C2)ccc1[N+](=O)[O-] (stereo not drawn),83.2% (inactive)
22,CC1CCCN(CCCOc2ccc([N+](=O)[O-])cc2)C1 (stereo not drawn),104% (inactive)
